# From PubChem BioAssay AID504834 (National Center for Advancing Translational Sciences (NCATS), 2011)
# About 22,000 (6.9%) of roughly 320,000 compounds were called active. Roughly 27% stayed inconclusive and do not appear here. The list comes from a sample in which actives are over-represented; it also holds similar structures and randomly drawn compounds. A number with no mark means an inactive call. Calls follow the shape of the dose curve; as a rule, active = well fitted inhibition curve with a large enough effect; inconclusive = small, poorly fitted or top-dose-only effect, or another doubt; inactive = no such curve, though single readings can be large or run the other way.
# Assay: Primary qHTS for delayed death inhibitors of the malarial parasite plastid, 96 hour incubation
# Conditions: P. falciparum luciferase reporter growth; series mostly up to 28.7 µM; activity change, negative = inhibition: at the top concentration
# Method in brief: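 96 h incubation, 37 C, 5% CO2, of luciferase-reporter P. falciparum-infected RBCs (2% hematocrit, 0.05% parasitemia final) with test compounds; endpoint luminescence.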
# % is scaled to controls: 0 for no effect and ±100 for the full control effect; potency is read from the fitted curve at half-maximal effect.
SMILES,"activity change, negative = inhibition",Potency
COc1ccc(OC)c(-c2csc(-c3cccs3)n2)c1,69%,
Cc1ccccc1NC(=O)C1CCCN(C(=O)NCc2ccccc2)C1 (stereo unspecified),-4.69%,
CCCCn1c(N)c(N2CCOCC2)c(=O)n(CC(=O)NCCc2ccccc2)c1=O,15.5%,
COc1ccc(F)cc1S(=O)(=O)NCC(c1ccc2c(c1)OCO2)N1CCN(C)CC1 (stereo unspecified),-9.2%,
N#Cc1cccc(CN2CCC(=O)N([C@H](CO)c3ccccc3)CC2)c1,-14.1%,
COc1cccc2sc(NNC(=O)c3nc4ccccc4s3)nc12,,9.28 µM (active)
CN(C(=O)C1CCN(c2ncnc3c2nc2n3CCCCC2)CC1)C1CCCCC1,1.7%,
Cn1c2c(c(=O)n(C)c1=O)C(c1cccc([N+](=O)[O-])c1)Nc1ccccc1O2 (stereo unspecified),48%,
Cc1ccc(-n2ncc3c2CC(C)(C)CC3NC(=O)Cc2c(C)noc2C)cc1 (stereo unspecified),0%,
CCOC(=O)CNC(=O)CSc1ncccc1-c1nc2ccccc2[nH]1,6.22%,
Cc1cccc(C)c1NC(=O)NC1=CCCN1C,-17.3%,
Cc1c(CC(=O)NCC(=O)NCC(=O)O)c(=O)oc2cc3oc4c(c3cc12)CCCC4,45.5%,
CSCCC(NC(=O)c1ccccc1)C(=O)N1CCCCCCC1 (stereo unspecified),-26.5%,
COc1ccccc1CNC(=O)CCCn1c(=O)c2ccccc2n(CC(=O)NC2CCCC2)c1=O,,4.65 µM (active)
COc1ccc(S(=O)(=O)N2CCN(C(C)C(=O)Nc3ccc(C(C)C)cc3)CC2)cc1 (stereo unspecified),-96.3%,
CCc1ccccc1NC(=O)Cc1cn(C)c2ccccc12,,13.1 µM (active)
Cc1nn(CC(=O)NCC2CCCO2)c(=O)c2cc3ccccc3n12 (stereo unspecified),-29.6%,
Cc1nc(COc2cc3oc(=O)cc(C)c3cc2Cl)cs1,16.7%,
CCOc1ccc(C(=O)Nc2cc(Cl)ccc2-n2cncn2)cc1OC,-2.8%,
O=C(CCN1C(=O)C2C3CCC(C3)C2C1=O)Nc1ccc(Cl)cc1Cl (stereo unspecified),,7.38 µM (active)
CN(C)CCCN=Cc1c(O)n(Cc2ccco2)c(=O)[nH]c1=O,-6.3%,
Cc1sc2nc(CSCC(=O)NC3CCCCC3)[nH]c(=O)c2c1C,-4.04%,
CC(=O)Nc1cccc(C(=O)OCC(=O)c2ccc3c(c2)OCO3)c1,290%,
O=C(/C=C\c1cn(-c2ccccc2)nc1-c1cccs1)N1CCOCC1,,10.4 µM (active)

SMILES,"activity change, negative = inhibition",Potency
COc1ccc(NC(=O)CN(C)C(=O)CC2CCCCC2)cc1,2.68%,
CCCCC/C=C/C1=CC(=O)C[C@H](c2ccc(Cl)cc2)C1,-8.55%,
O=C(Nc1ccnn1C1CCN(C/C=C/c2ccc(F)cc2)CC1)C1CCCC1,34.7%,
Cc1cccc(N(C(=O)Cn2nnc(-c3ccc(C)o3)n2)C(C(=O)NC2CCCC2)c2ccncc2)c1 (stereo unspecified),-5.05%,
Cc1cccc(N2CCN(S(=O)(=O)c3ccc(-c4cc(C)no4)s3)CC2C)c1 (stereo unspecified),7.47%,
Cc1ccc(-c2ncc(Cl)cc2-c2ccc(S(C)(=O)=O)cc2)cn1,,13.5 µM (active)
CCCn1nnc2sc3c(c2c1=O)CCC(C)C3 (stereo unspecified),,11.7 µM (active)
NC(=O)c1sc2nc3c(c(-c4ccccc4)c2c1N)CCC3,-25.1%,
Cc1c(S(=O)(=O)N2CC(C)CC(C)C2)c(=O)n(C)c(=O)n1C (stereo unspecified),17.7%,
N[C@@H](Cc1ccccc1)C(=O)N1CCOCC1,79.6%,
COc1ccc(CCn2c(-c3ccco3)nc3nc4ccccc4nc32)cc1OC,-6.63%,
O=C1CCC(C(=O)N2CCCCO2)CN1Cc1cccc(C(F)(F)F)c1 (stereo unspecified),-3.04%,
N#CCc1ccc(NC(=O)c2ccccc2C(=O)Nc2ccc(CC#N)cc2)cc1,16.3%,
Cc1cc(NC(=O)CSc2nnc(-c3ccc(Cl)s3)o2)no1,5.07%,
Cc1cc(=O)oc2c1ccc1ccccc12,5.33%,
O=C(N/N=C/c1coc2ccccc2c1=O)c1cc2ccccc2o1,1.51%,
Clc1ccc(C(Cn2ccnc2)OCc2ccsc2Cl)c(Cl)c1 (stereo unspecified),,6.75 µM (active)
CCCOc1ccc(CNC(=O)C2CCN(c3nn4c(=O)cc(C)nc4s3)CC2)cc1,,11.7 µM (active)
O=C(CN(Cc1ccc(Br)cc1)S(=O)(=O)c1ccccc1)NCc1ccncc1,16.3%,
O=C(CSc1cccc[n+]1[O-])NCCCc1ccccc1,23.3%,
CCN1CCN(C(=O)N[C@@H](C(=O)N[C@@H]2C(=O)N3C(C(=O)O)=C(CSc4nnnn4C)CS[C@H]23)c2ccc(O)cc2)C(=O)C1=O,-3.93%,
CC(C)N1C(=O)C2C(C(=O)NC3CCCCC3)C3C=CC2(O3)C1C(=O)NC1CCCC1 (stereo unspecified),-1.06% [at 5.75 µM],
COc1cccc(COC(=O)C2CCN(S(=O)(=O)c3cccs3)CC2)c1OC,8.27%,
O=C(/C=C/c1ccccc1)N/C(=C/c1ccccc1)C(=O)Nc1ccccc1O,42.9%,

SMILES,"activity change, negative = inhibition",Potency
Cc1cc(C)nc(N/N=C/c2ccc([N+](=O)[O-])o2)n1,,5.22 µM (active)
O=C(NCCCn1ccnc1)Nc1ccc(Cl)cc1Cl,-24.9%,
CSc1nc(C)nc2c1c(=O)n(C)c(=O)n2C,15.9%,
OC(COc1cccc(OCC(O)CN2CCCC2)c1)CN1CCCC1 (stereo unspecified),20.7%,
Cc1ccc(NC(=O)Nc2cc(-c3ccccc3)nn2C)cc1Cl,22.7%,
Oc1c(Cl)cc(Cl)cc1/C=N/c1ncn[nH]1,13.7%,
C#C[C@]1(O)CC[C@H]2[C@@H]3CCC4=CC(=O)CC[C@@H]4[C@H]3CC[C@@]21CC,,7.57 µM (active)
CCOc1ccc(NC(=O)COC(=O)C2CCC(=O)N2)c([N+](=O)[O-])c1 (stereo unspecified),-5.81%,
Cc1cc(=O)n2[nH]c(-c3cccc(Cl)c3)cc2n1,-30.1%,
CC12CCC(=O)N1C(C(=O)Nc1ccc(F)c(F)c1F)CS2 (stereo unspecified),28.3%,
COc1ccc(CCNS(=O)(=O)c2cc3c(cc2C)NC(=O)CO3)cc1OC,109%,
CNc1nc(-c2ccccc2)cc(-c2ccccc2)n1,-21.4%,
C=CCNc1nc(N)c([N+](=O)[O-])c(NC2CCCCC2)n1,,10.4 µM (active)
O=C(O)C1CCCN(S(=O)(=O)c2cccc3cccnc23)C1 (stereo unspecified),,2.08 µM (active)
CC(=O)Nc1ccc(Oc2ccc3c(c2)C(=O)NC3=O)cc1,-18.9%,
CCOC(=O)Cc1csc(NC(=O)COc2ccc3c(C)cc(=O)oc3c2)n1,37.9%,
Cc1cc(NC(=O)CCS(=O)(=O)c2ccc(F)cc2)no1,17.5%,
COc1cccc(-c2nc(CS(=O)CC(=O)NCc3ccc(F)cc3)c(C)o2)c1 (stereo unspecified),-21.6%,
CC(Oc1ccc(F)cc1)C(=O)Nc1cc(S(=O)(=O)N2CCOCC2)ccc1N1CCN(C)CC1 (stereo unspecified),-13.2%,
O=C(C1CC(=O)N(c2ccc(F)cc2)C1)N1CCN(c2ccccc2)CC1 (stereo unspecified),49.1%,
O=c1cc(CO)oc(CN2CCC(Cc3ccccc3)CC2)c1O,-8.24%,
COC(=O)c1c(NC(=O)c2ccccc2F)sc2c1C(C(=O)OC)CC2 (stereo unspecified),1.77%,
Cc1ccc(C(=O)Oc2ccc(C(=S)N3CCOCC3)cc2)cc1,-3.89%,
COc1ccc(Sc2nc(-c3ccccc3)ncc2OC)cc1,15.8%,

SMILES,"activity change, negative = inhibition",Potency
COc1ccc(CNC(=O)c2ccc(Br)s2)cc1OC,5.99%,
CC1=CC(C)(C)N(C(=O)CSc2nnc(-c3ccccc3)o2)c2ccc(C)cc21,,13.1 µM (active)
CCc1ccc[n+](-c2nc([O-])sc2C=O)c1,3.32%,
COc1ccccc1NC(=O)COC(=O)Cc1ccc(S(=O)(=O)N2CCCCC2)s1,-13.1%,
COc1ccc(CC(=O)NCC(=O)N/N=C/c2cc(Br)ccc2OC)cc1,-8.14%,
O=C(CSc1nnc(-c2cnccn2)n1Cc1ccco1)c1ccc(Cl)c(Cl)c1,12.7%,
CCOC(=O)Cc1csc(NC(=O)Nc2ccccc2)n1,7.05%,
O=C(c1ccco1)N1CCN(C(=O)C2CC(c3ccc(F)cc3)=NO2)CC1 (stereo unspecified),,7.38 µM (active)
Cc1ccc(F)cc1NC(=O)c1ccc2c(c1)OCO2,42.7%,
CCCCn1c(N)c(N(CC(C)C)C(=O)c2ccc(-n3c(C)ccc3C)cc2)c(=O)[nH]c1=O,-32.2%,
CN1CCN(c2ccc(NC(=O)COc3ccc(Cl)cc3Cl)cc2)CC1,-18.7%,
COc1cccc(NC(=O)CN2CCN(CC(=O)Nc3ccccc3Cl)CC2)c1,-11%,
CC/C=C/C(=O)N1CC2(CC(c3cccc(NC(=O)CC)c3)=NO2)C[C@H]1C(N)=O (stereo partly specified),-1.57%,
COC(=O)C1=C(Nc2ccc(OC)cc2)C=C(C)C(C(=O)OC)C1c1ccc(C)cc1 (stereo unspecified),-9.49%,
Cc1ccc(Nc2nc(-c3sc(NC(=O)c4ccccc4)nc3C)cs2)cc1,,13.1 µM (active)
CC(NC(=O)c1ccccc1SCC(=O)N1CCCC1)c1ccccc1 (stereo unspecified),12.9%,
O=C(N/N=C/c1ccc([N+](=O)[O-])o1)c1cc([N+](=O)[O-])cc([N+](=O)[O-])c1O,-102%,
Cn1cc(CCC(=O)N2CCCC(C(=O)c3ccc(C(C)(C)C)cc3)C2)cn1 (stereo unspecified),0.855%,
COc1cc(C(=O)OCC(=O)NC(C)CCc2ccccc2)cc(OC)c1OC (stereo unspecified),-12.3%,
O=C(CCS(=O)(=O)c1ccccc1)NC1CCCC1,8.16%,
O=C(Nc1ccc(N2CCCC2=O)cc1)c1cncc(Br)c1,1.63%,
Cc1cccc(NC(=O)c2nnn(-c3cccc(C(F)(F)F)c3)c2N)c1,,5.86 µM (active)
Cc1ccccc1CNC(=O)CCC(=O)N1Cc2ccccc2Oc2ncccc21,,11.7 µM (active)
CN(Cc1ccccc1)CC(O)COc1ccc(CNCc2cc3ccccc3s2)cc1 (stereo unspecified),,4.15 µM (active)

SMILES,"activity change, negative = inhibition",Potency
COc1ccc(CCNC(=O)COC(=O)Cc2cccc(F)c2)cc1,11.3%,
CCOC(=O)c1cc(S(=O)(=O)NCCc2ccc(OC)c(OC)c2)cn1C,,13.1 µM (active)
NC(=O)N/N=C\c1cccs1,-2.84%,
COC(=O)CNc1nc(Cl)nc(N2CCC(C)CC2)n1,9.44%,
O=C(NCC1CCCO1)c1ccc(S(=O)(=O)Nc2ccc(F)cc2)cc1 (stereo unspecified),33.4%,
COc1ccc(C2CC(c3ccc(Cl)cc3Cl)Nc3nc(N)nn32)cc1OC (stereo unspecified),1.9%,
COC(=O)c1cccc(N2C(=O)C3C4C=CC(CC4)C3C2=O)c1 (stereo unspecified),16.2%,
COc1ccc(S(=O)(=O)N2CCC(C(=O)NCc3ccco3)CC2)cc1C,,5.22 µM (active)
CC1CCCCC1NC(=O)COC(=O)Cc1ccc(Br)cc1 (stereo unspecified),27.3%,
O=C(Nc1ccc(N2CCN(C(=O)C3CC3)CC2)cc1)c1cccs1,-4.99%,
Cc1ccc(-n2cc(CN(C)Cc3nccn3C)c(-c3cccc(C)c3)n2)cc1,,3.7 µM (active)
CCC(C)C(N=C1NS(=O)(=O)c2ccccc21)C(=O)N1CCC(C)CC1 (stereo unspecified),80.9%,
CCCCn1c(N)c(N(CC(C)C)C(=O)c2cnc(C)cn2)c(=O)[nH]c1=O,23.4%,
O=C(NCc1ccco1)C1CCCN(S(=O)(=O)c2ccccc2)C1 (stereo unspecified),-64.2%,
CCN(CC(=O)NCc1cccs1)C(=O)c1cccc(S(=O)(=O)Nc2ccccc2OC)c1,15.4%,
NCCCCC(N)C(=O)O (stereo unspecified),-8.26%,
CCOC(=O)COn1c(=O)c(-c2ccc(OCC)cc2)[n+]([O-])c2ccccc21,80.9%,
CS(=O)(=O)Nc1cccc(C2=NN(C(=O)c3cccc(F)c3)C(c3cccs3)C2)c1 (stereo unspecified),23.1%,
COC(=O)C1C(=O)c2c([nH]c(C(=O)OCCSC)c2C)CC1C (stereo unspecified),,3.7 µM (active)
CC(NC(=O)c1ccc(S(=O)(=O)Nc2ccccc2)cc1)c1ccc(S(N)(=O)=O)cc1 (stereo unspecified),-27.8%,
